Screening results (PubChem BioAssay)
D2 ag-1: Beta-Arrestin HTS for Positive Allosteric Modulators of the Human D2 Dopamine Receptor: Agonists; DiscoveRx PathHunter D2 beta-arrestin, luminescence, 90 min; 100% = 57 uM dopamine signal; activation, % (concentration not given with the values); hit rate 0.084% among 360,000; in the data active = activation above about 40%
Target sequence (P14416 whole entry, looked up): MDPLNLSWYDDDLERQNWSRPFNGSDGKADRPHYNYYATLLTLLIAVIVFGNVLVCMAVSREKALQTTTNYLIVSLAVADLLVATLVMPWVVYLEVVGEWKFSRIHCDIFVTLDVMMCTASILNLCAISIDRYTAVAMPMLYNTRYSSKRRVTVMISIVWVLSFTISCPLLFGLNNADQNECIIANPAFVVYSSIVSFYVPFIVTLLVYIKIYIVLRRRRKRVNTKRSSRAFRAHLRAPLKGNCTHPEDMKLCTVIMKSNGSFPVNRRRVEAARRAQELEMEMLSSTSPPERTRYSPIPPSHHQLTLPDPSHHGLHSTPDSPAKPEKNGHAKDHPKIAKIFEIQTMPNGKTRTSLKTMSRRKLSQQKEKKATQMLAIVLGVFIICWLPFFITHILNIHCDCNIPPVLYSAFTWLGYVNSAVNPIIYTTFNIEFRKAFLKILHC
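DiscoveRx PathHunter D2 beta-arrestin cells (2,100/well) attached overnight, then compound-stimulated 90 min at 37 C in HBSS/10 mM HEPES/0.1% Tween-20 buffer; beta-galactosidase complementation read by luminescence after 1 h at ambient temperature. Dopamine 57 uM final (EC100) as control.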
D2 antagonist: HTS Assay for Allosteric Antagonists of the Human D2 Dopamine Receptor: Primary Screen for Antagonists | hit rate 2% among 340,000 | D(2) dopamine receptor (Homo sapiens), P14416 | HEK293 TREx D2 cells, calcium flux, dopamine EC80 | inhibition, % at 10 µM | AID 485344, 2010; in the data active = inhibition above about 30%; inactive = below that, where a call was filed; note: 0% is about no effect
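Read-out: kinetic calcium fluorescence (1 cycle/s) in inducible HEK293 T-REx D2 cells after an EC80 dopamine addition that followed 180 s compound preincubation. Loss of the dopamine response indicates antagonism.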
D2 PAM-1: HTS Assay for Positive Allosteric Modulators of the Human D2 Dopamine Receptor: Primary Screen for Potentiators; D(2) dopamine receptor (Homo sapiens), P14416; HEK293 T-REx D2, calcium flux, EC20 dopamine potentiation; hit rate 0.34% among 340,000; potentiation, % at 10 µM;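 active = potentiation over 3 SD above the plate norm, cut at about 30% in these data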; note: 0% is about no effect
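Using a no-wash calcium dye in inducible, force-coupled HEK293 Trex cells expressing D2, we tracked fluorescence each second for 180 s after compound, then for 180 s after EC20 dopamine to detect augmented signalling.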
D2 ag-2: HTS Assay for Allosteric Agonists of the Human D2 Dopamine Receptor: Primary Screen for Agonists | D(2) dopamine receptor (Homo sapiens), P14416 | HEK293 T-REx D2 cells, calcium flux agonist mode | activation, % at 2 µM | hit rate 0.53% among 340,000;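 active = activation over 3 SD above normal in the single-dose calcium agonist read, cut at about 30% in these data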; note: 0% is about no effect
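In this primary screen, compounds producing a positive calcium signal within 180 s of addition to tetracycline-induced, force-coupled HEK293 Trex D2 cells are flagged; cells are dye-loaded with a no-wash calcium kit beforehand.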
D2 PAM-2: Beta-Arrestin HTS for Positive Allosteric Modulators of the Human D2 Dopamine Receptor: Potentiators | DiscoveRx D2 beta-arrestin cells, luminescence, 90 min; 100% = 57 uM dopamine signal | potentiation, % (concentration not given with the values) | D(2) dopamine receptor (Homo sapiens), P14416 | hit rate 0.23% among 360,000; in the data active = potentiation above about 50%
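D2 cells co-treated with compound plus 50 nM dopamine (EC20) for 90 min at 37 deg C to detect potentiation. Beta-arrestin recruitment was read as enzyme-fragment luminescence after 1 h at ambient temperature. Full response was set by 57 uM dopamine.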
The depositor's hits bear a star; · = no result shown. This is a sample that favours compounds with a hit; in the whole collection about 2.4% have one here.

SMILES	D2 ag-1	D2 antagonist	D2 PAM-1	D2 ag-2	D2 PAM-2
O=C(NCc1nc2ccccc2[nH]1)c1cccc(S(=O)(=O)N2CCOCC2)c1	-2.7	37.8*	-1.6	0.2	-9.1
COc1ccc(NS(=O)(=O)c2coc(C(N)=O)c2)cc1Cl	4.3	30.8*	-2.4	0.7	0.4
CC(=O)NC(=S)Nc1ccccc1C(=O)Nc1ccccc1	-5.3	46.7*	5.9	1.7	-18.8
COc1ccc(N2CCN(C(=O)CCn3nc(C)c(S(=O)(=O)N4CCCC4)c3C)CC2)cc1	·	·	1.9	-0.1	·
Cc1ccc2occ(C(=O)c3ccco3)c(=O)c2c1	-1.1	38.5*	2.5	-1.4	-2.1
COc1ccc(-c2noc(CSc3nnc(Cc4ccccc4)n3-c3ccccc3)n2)cc1OC	·	·	-1.1	-1.1	·
COc1ccc(-n2ncc(C(=O)N3CCN(c4cc(C)ccc4C)CC3)c2C2CCN(C(=O)OC(C)(C)C)CC2)cc1	·	·	6.6	0.4	·
CCOC(=O)c1ccc(NC(=O)c2ncn3c2C(=O)N[C@H](C)C3)cc1	-9.2	·	·	·	2.5
COc1ccc(CC(=O)NNC(=O)c2cc(C)oc2C)cc1OC	-5.8	32.0*	-4.5	0.9	-33.0
O=C(CCC(=O)c1ccc(F)cc1)Nc1cc(Cl)cc(Cl)c1	-4.9	39.1*	-16.0	-0.1	-24.3
Cc1cc(C)c(S(=O)(=O)Cc2ccccc2)c(=O)[nH]1	9.5	6.6	3.2	0.6	-4.3
Cc1ccccc1OCC(O)Cn1c(=N)n(CCN2CCOCC2)c2ccccc21 (stereo not drawn)	-2.5	-14.0	40.1*	-2.0	-12.2
CN1CCN(c2ccc(NS(=O)(=O)c3ccc(Cl)cc3)cn2)CC1	-1.6	32.7*	-5.4	-1.3	-7.6
N/C(=N\OC(=O)c1cc(-c2ccccc2)nc2ccccc12)c1ccccn1	48.4*	24.5	-1.7	-2.1	7.4
COc1ccc(-c2nnn3c2nc(NCCc2ccc(OC)c(OC)c2)c2ccccc23)cc1	·	·	-8.5	-0.7	·
Cc1cc(NC(=O)CCC(=O)N(Cc2ccco2)C2(C(=O)NC3CCCC3)CCCCC2C)no1 (stereo not drawn)	2.8	33.7*	14.1	1.0	-2.1
CCCCOC(=O)c1ccc(OC(=O)c2cccnc2)cc1	-2.4	30.5*	2.0	-0.4	3.9
CCOc1ccccc1N1CCN(C(=O)NCc2ccc(C)cc2)CC1	-5.2	30.3*	32.1*	-1.8	-18.1
O=C(CSc1n[nH]c(-c2ccco2)n1)Nc1ccccc1Cl	-4.0	30.3*	8.4	0.2	-2.1
CSCCC(NS(=O)(=O)c1ccc2c(c1)oc(=O)n2C)C(=O)N1CCN(c2cc(Cl)ccc2C)CC1 (stereo not drawn)	·	·	-13.5	-0.2	·
O=C1C=C(c2ccc3ncccc3c2)C[C@@H](c2ccc(Cl)cc2)C1	-2.3	-7.9	16.9	0.7	-3.4
O=C(O)c1ccc(NC(=O)C2C3CCC(C3)C2C(=O)O)cc1 (stereo not drawn)	-2.2	-8.0	0.8	0.1	4.0
CC(=O)N(CCC1(C(C)C)CCOC(C)(C)C1)Cc1ccco1 (stereo not drawn)	0.1	38.4*	9.3	0.5	7.4
CCOc1ccc(CNC(=O)CN2C(=O)C3CCCCN3c3ccc(C(=O)N4CCCC4)cc32)cc1 (stereo not drawn)	·	·	-11.0	-1.8	·
Cc1ccc(C)c(CN2CCCN(CC(=O)Nc3ccc(C)c(C)c3)S2(=O)=O)c1	·	·	0.2	·	·
NC(=O)c1cc[n+](Cc2ccc([N+](=O)[O-])cc2)cc1	0.8	39.2*	11.2	1.5	0.4
CCOc1cc(/C=N/NC(=O)c2ccc(N(C)S(=O)(=O)c3ccccc3)cc2)ccc1OC	-0.6	31.2*	-4.2	1.2	-3.3
COc1ccccc1NC(=O)C1=C(C)Nc2nc(CCCO)nn2C1c1cccc(O)c1 (stereo not drawn)	·	·	5.0	-0.3	·
COC(=O)c1ccc(C)c(NC(=O)CCc2ccc(OC)cc2)c1	0.1	-10.8	-3.1	-0.8	-6.7
COc1ccc(NC(=O)Cn2c(=O)n(-c3ccc(C)cc3)c(=O)c3c2c2cc(C)ccc2n3C)cc1	·	·	14.8	-0.4	·
